This is an account of results in PubChem BioAssay (NCI).

This is part of a sample that, as a whole, favours compounds with a hit. Of some 83,000 tested, about 20% had one in any assay.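 How to read the values: 0–100, growth inhibition (40 = 60% inhibited); 0, no net growth; -100 to 0, cell death (-40 = 40% of starting cells died; -100 = all dead).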 Values without a mark were called inactive. Calls of active or inactive are those of the source. How the source made its calls: active means growth percent below 10; inactive means the rest.

The first experiment relates to NCI-H226 lung. Kind of experiment: NCI-60 one-dose screen, 48 h (100 = growth as untreated, 0 = no growth, -100 = all killed). As to conditions: 10 µM unless noted.
Take `CNC(=O)c1cc(Oc2ccc3nc(NC(=O)Nc4cccc(OC(F)(F)F)c4)sc3c2)ccn1`: the growth is -24.5% (active).
For `CC(C)(C)OC(=O)/C=C/c1cccc2c1C(=O)NC(C)(c1cc3cc(Cl)ccc3oc1=O)N2` (stereo unspecified), the growth was 50.6%.
In the case of `Cc1ccc(C2CC(c3ccc(S(=O)(=O)NCCNc4nc(Nc5ccc(F)cc5)nc(N(C)C)n4)cc3)=Nc3c(N)nc(N)nc3N2)cc1` (stereo unspecified), the growth is 62.7%.
With `CC1=C(C(=O)OC(C)C)C(c2cccc(O)c2)NC(=S)N1` (stereo unspecified), the growth was 101%.
On the same count and under the same terms, next, `C[C@H](Nc1nc(NCCc2ccccc2)nc2ccccc12)c1ccccc1`: -80.4% (active); `COc1ccc(-c2c(Nn3cnnn3)no[n+]2[O-])cc1`: 83.2%.
Turning to `Cn1cc(NC(=O)c2cc(NC(=O)c3ccc(C#Cc4ccccc4)cc3)cn2C)cc1C(=O)NCCCN1CCOCC1`, the growth was 69.7%.
For `COc1cc(NC(=O)c2cccc(C3CCc4c(cc(OC)c(OC)c4OC)O3)c2)cc(OC)c1OC` (stereo unspecified), the growth was 21.4%.
As for `COc1ccc(-c2nnc3ccc(N/N=C/c4ccc(C)cc4)nn23)cc1`, the growth is 54.6%.
As to `Cc1ccc(-n2c(-c3cc4ccccc4nc3Cl)noc2=O)cc1`, the growth is 77.7%.
As for `CC(=O)Oc1ccccc1C(=O)[Se]CC(=O)Nc1cccc(C(F)(F)F)c1`, the growth is -39.2% (active).
For the compound `N#Cc1c(-c2ccccc2Cl)cc(-c2ccc3ccccc3c2)[nH]c1=O`, the growth was -24.5% (active).
On to `CCCCNC(=S)Nc1ccc(OCc2nc3ccccc3[nH]2)cc1`, for which the growth is 102%.
With `COc1ccc(-c2nc3cc(C)ccc3n2CC(=O)N=Nc2c(O)[nH]c3ccccc23)cc1`, the growth is -35.5% (active).
As for `COc1ccc(-c2nc3ccc(C(=O)NN4C(=O)c5ccc([N+](=O)[O-])cc5C4=O)cc3[nH]2)cc1`, the growth was 79.9%.
Take `O=c1oc2ccccc2cc1-c1csc(N=Nc2c(O)[nH]c3ccc(Cl)cc23)n1`: the growth is 98.3%.
For the compound `CN(C)c1ccnc(CNCCSC2(c3ccccc3)c3ccccc3C=Cc3ccccc32)c1`, the growth was 16.7%.
The same measure, in the same setting: next, `COc1cc2c(c(OC)c1OC)C(=O)CC(c1cccc(NC(=O)c3cc(NC(=O)[C@@H](N)CO)ccc3C)c1)O2` (stereo partly specified): 103%; `COc1ccc(C(=O)/C=C/c2c(F)cccc2Cl)cc1S(N)(=O)=O`: 22.2%.
Regarding `O=C(Nc1cccc(-n2cnc3cc(-c4ccc(O)cc4)ccc32)c1)C1CC1`, the growth was 13.8%.
Take `COc1ccc(C2(SCCNCc3cc(N(C)C)ccn3)c3ccccc3C=Cc3ccccc32)cc1`: the growth was 50.6%.
With `N/C(=N\c1nc2ccccc2s1)NC(=O)Nc1ccccc1Br`, the growth is 8.79% (active).
Same read-out and setting: the same measure for `COc1ccc(C2=NN(c3ccccc3)C(c3ccc(OC)c(OCc4ccccc4)c3)C2)cc1OC` (stereo unspecified): 85.4%; for `CC1=C(C(=O)c2ccccc2)C(c2ccc(-n3cncn3)cc2)n2c(nc3ccccc32)N1` (stereo unspecified): 87.4%; for `CN(C)CCCNC(=O)c1cc(NC(=O)c2cc(NC(=O)c3ccc(C#Cc4ccccc4)cc3)cn2C)cn1C`: 4.56% (active).
Consider `COc1cccc(/C=C/c2nc3ccccc3c(=O)n2CC(=O)Nc2ccc(Cl)cc2)c1`, for which the growth was 54.9%.

A further experiment has as its system NCI-H322M lung. The experiment is described as above. The settings on record: 10 µM unless noted.
`COc1cc(/C=C2\C(=N)N=C(SCc3nc4ccccc4[nH]3)NC2=O)ccc1O`: the growth is 103%.
For `CN(C)c1nc(NCCNS(=O)(=O)c2ccc(C(=O)/C=C/c3ccc(F)cc3)cc2)nc(Nc2ccc(F)cc2)n1`, the growth is -22.6% (active).
On to `Cc1ccc(C2CC(c3ccc(S(=O)(=O)NCCNc4nc(Nc5ccc(F)cc5)nc(N(C)C)n4)cc3)=Nc3c(N)nc(N)nc3N2)cc1` (stereo unspecified), for which the growth is 70.2%.
As for `N#Cc1c(-c2ccccc2Cl)cc(-c2ccc3ccccc3c2)[nH]c1=O`, the growth was 28.1%.
Take `O=c1oc2ccccc2cc1-c1csc(N=Nc2c(O)[nH]c3ccc(Cl)cc23)n1`: the growth was 114%.
Turning to `N/C(=N\c1nc2ccccc2s1)NC(=O)Nc1ccccc1Br`, the growth was 14.6%.
Regarding `COc1cccc(/C=C/c2nc3ccccc3c(=O)n2CC(=O)Nc2ccc(Cl)cc2)c1`, the growth is 75%.

The subject of a further experiment is HOP-62 NSCLC. Described as above. As to conditions: 10 µM unless noted.
In the case of `COC(=O)C[C@](O)(CCCC(C)(C)O)C(=O)O[C@H]1C(OC)=C[C@@]23CCCN2CCc2cc4c(cc2[C@@H]13)OCO4`, the growth is 14.3%.
For `COc1cc(/C=C2\C(=N)N=C(SCc3nc4ccccc4[nH]3)NC2=O)ccc1O`, the growth is 101%.
In the case of `N/C(=N\N=C\c1ccc([N+](=O)[O-])cc1)c1c(N)nc(=S)[nH]c1-c1ccc(Cl)cc1Cl`, the growth is 57%.
Regarding `CC1(c2cc3cc(Cl)ccc3oc2=O)NC(=O)c2c(/C=C/C(=O)OC3CC4CCC3(C)C4(C)C)cccc2N1` (stereo unspecified), the growth is 71.5%.
In the case of `O=C(N=Nc1c(O)[nH]c2ccc(Cl)cc12)c1ccc2nc(-c3ccccc3)[nH]c2c1`, the growth is 81.3%.
`O=C(O)c1cccc(-c2ccc(/C=N/NC(=O)c3[nH]c4ccc(Br)cc4c3-c3ccccc3)o2)c1`: the growth is 68.9%.
For `CC1(C)CC[C@]2(C(=O)Nc3ccccc3)CC[C@]3(C)C(=CCC4[C@@]5(C)C[C@@H](O)[C@H](O)[C@@](C)(CO)C5CC[C@]43C)C2C1` (stereo partly specified), the growth was 75.3%.
As to `O=c1[nH]c2ccccc2cc1CSc1cccc(Nc2nccc(-c3ccc4ccccc4c3)n2)c1`, the growth is 95.3%.
On to `Clc1cccc(N/N=C/c2c[nH]c3ccc(Br)cc23)n1`, for which the growth is 54.1%.
Consider `CSc1ccc(NC(=O)c2ccc3nnn(/C(C#N)=C/c4ccccn4)c3c2)cc1`, for which the growth was -58.1% (active).
For `Cc1c(C(=O)NNC(=O)c2ccc(Cl)cc2)nnn1-c1ccc(Cl)cc1`, the growth is 97.3%.
For `CN(C)c1nc(NCCNS(=O)(=O)c2ccc(C(=O)/C=C/c3ccc(F)cc3)cc2)nc(Nc2ccc(F)cc2)n1`, the growth was -71.2% (active).
For `CNC(=O)c1cc(Oc2ccc3nc(NC(=O)Nc4cccc(OC(F)(F)F)c4)sc3c2)ccn1`, the growth was -71.7% (active).
Regarding `CC(C)(C)OC(=O)/C=C/c1cccc2c1C(=O)NC(C)(c1cc3cc(Cl)ccc3oc1=O)N2` (stereo unspecified), the growth is 64%.
For `Cc1ccc(C2CC(c3ccc(S(=O)(=O)NCCNc4nc(Nc5ccc(F)cc5)nc(N(C)C)n4)cc3)=Nc3c(N)nc(N)nc3N2)cc1` (stereo unspecified), the growth was 87.7%.
For the compound `CC1=C(C(=O)OC(C)C)C(c2cccc(O)c2)NC(=S)N1` (stereo unspecified), the growth was 95.9%.
`C[C@H](Nc1nc(NCCc2ccccc2)nc2ccccc12)c1ccccc1`: the growth was -90.3% (active).
In the case of `COc1ccc(-c2c(Nn3cnnn3)no[n+]2[O-])cc1`, the growth is 75.2%.
Regarding `Cn1cc(NC(=O)c2cc(NC(=O)c3ccc(C#Cc4ccccc4)cc3)cn2C)cc1C(=O)NCCCN1CCOCC1`, the growth was 85.4%.
For the compound `COc1cc(NC(=O)c2cccc(C3CCc4c(cc(OC)c(OC)c4OC)O3)c2)cc(OC)c1OC` (stereo unspecified), the growth was 30.6%.
Same read-out and setting: the same measure for `COc1ccc(-c2nnc3ccc(N/N=C/c4ccc(C)cc4)nn23)cc1`: 70.4%; for `Cc1ccc(-n2c(-c3cc4ccccc4nc3Cl)noc2=O)cc1`: 65.1%; for `CC(=O)Oc1ccccc1C(=O)[Se]CC(=O)Nc1cccc(C(F)(F)F)c1`: -61.1% (active).
Turning to `N#Cc1c(-c2ccccc2Cl)cc(-c2ccc3ccccc3c2)[nH]c1=O`, the growth was -7.48% (active).
Regarding `CCCCNC(=S)Nc1ccc(OCc2nc3ccccc3[nH]2)cc1`, the growth was 69.5%.
In the case of `COc1ccc(-c2nc3cc(C)ccc3n2CC(=O)N=Nc2c(O)[nH]c3ccccc23)cc1`, the growth was 10.4%.
As for `COc1ccc(-c2nc3ccc(C(=O)NN4C(=O)c5ccc([N+](=O)[O-])cc5C4=O)cc3[nH]2)cc1`, the growth was 91.8%.
As to `O=c1oc2ccccc2cc1-c1csc(N=Nc2c(O)[nH]c3ccc(Cl)cc23)n1`, the growth was 101%.
The same measure, in the same setting: next, `CN(C)c1ccnc(CNCCSC2(c3ccccc3)c3ccccc3C=Cc3ccccc32)c1`: 9.26% (active); `COc1cc2c(c(OC)c1OC)C(=O)CC(c1cccc(NC(=O)c3cc(NC(=O)[C@@H](N)CO)ccc3C)c1)O2` (stereo partly specified): 108%.
As for `COc1ccc(C(=O)/C=C/c2c(F)cccc2Cl)cc1S(N)(=O)=O`, the growth was 2.33% (active).
In the case of `O=C(Nc1cccc(-n2cnc3cc(-c4ccc(O)cc4)ccc32)c1)C1CC1`, the growth was 44.7%.
With `COc1ccc(C2(SCCNCc3cc(N(C)C)ccn3)c3ccccc3C=Cc3ccccc32)cc1`, the growth was 40%.
Same read-out and setting: the same measure for `N/C(=N\c1nc2ccccc2s1)NC(=O)Nc1ccccc1Br`: -19.3% (active); for `COc1ccc(C2=NN(c3ccccc3)C(c3ccc(OC)c(OCc4ccccc4)c3)C2)cc1OC` (stereo unspecified): 96.7%.
Turning to `CC1=C(C(=O)c2ccccc2)C(c2ccc(-n3cncn3)cc2)n2c(nc3ccccc32)N1` (stereo unspecified), the growth was 71.5%.
As to `CN(C)CCCNC(=O)c1cc(NC(=O)c2cc(NC(=O)c3ccc(C#Cc4ccccc4)cc3)cn2C)cn1C`, the growth is 8.16% (active).
For the compound `COc1cccc(/C=C/c2nc3ccccc3c(=O)n2CC(=O)Nc2ccc(Cl)cc2)c1`, the growth is 71.4%.
